Measured values as given in PubChem BioAssay (EPA / NIEHS).
Where “and” joins values, the source holds several entries; their conditions need not be identical. Equal entries are not always repeated. Results filed as inconclusive are left out. Some compounds were tested as several samples or in several runs, with calls that do not always agree. Calls of active or inactive are those of the source. The calls were made as follows: active = hit-call score of the fitted dose curve at least 0.9, where 1 is the maximum; inconclusive = response in the unintended direction; inactive = score below 0.9.

Columns and labels:
[1] = target: human Constitutive Androstane Receptor (CAR), NR1I3 (gene 9970) (UniProt Q14994); assay: NVS_NR_hCAR_Antagonist: NovaScreen (NVS) Nuclear Receptor Binding Assay for human Constitutive Androstane Receptor Antagonism (CAR) (AID 2283344)
Procedure, shortened: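 Cell-free TR-FRET binding read 1 h after dosing, antagonist mode; loss of signal versus DMSO baseline. Primary screen in duplicate at a single 25 uM; actives retested in concentration series.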

[2] = target: bovine Estrogen Receptor (ER), ESR1 (gene 407238) (UniProt P49884); assay: NVS_NR_bER: NovaScreen (NVS) Nuclear Receptor Binding Assay for bovine Estrogen Receptor (ER) (AID 2283345);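 also: actives lower the bound radioligand count which means they displace the ER ligand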
Procedure, shortened: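 Cell-free radioligand binding with receptor from bovine uterine membranes, read by scintillation counting 18 h after dosing. Loss of specific binding was scored against DMSO; primary screen at 25 uM in duplicate, actives then run as concentration series.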

[3] = target: Estrogen receptor (Homo sapiens) (UniProt P03372); assay: OT_ER_ERaERa_1440: Odyssey Thera (OT) 24-hour HEK293T Protein-Complementation Assay for Estrogen Receptor-alpha/-alpha Homodimer (AID 2283349);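 also: hits raise fluorescence above DMSO for agonists and antagonists alike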
Procedure, shortened: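 Readout is the rise in mean fluorescence from reporter fragment complementation when ERα LBD (aa 310-547) units dimerize in HEK293T cells. Measured 24 h after dosing and analysed as increase over DMSO control.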

[4] = target: Estrogen receptor (Homo sapiens) (UniProt P03372); assay: OT_ER_ERaERa_0480: Odyssey Thera (OT) 8-hour HEK293T Protein-Complementation Assay for Estrogen Receptor-alpha/-alpha Homodimer (AID 2283351);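 also: rise in fluorescence from reassembled reporter fragments on ERα LBD homodimer in nucleus or whole cell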
Procedure, shortened: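 Binding reporter in which dimerisation of ERα LBD (aa 310-547) fusions reconstitutes a fluorescent reporter in HEK293T cells. Compounds incubated 8 h; mean fluorescence intensity increase versus DMSO scored.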

[5] = target: Retinoic acid receptor alpha (Homo sapiens) (UniProt P10276); assay: NVS_NR_hRAR_Antagonist: NovaScreen (NVS) Nuclear Receptor Binding Assay for human Retinoic Acid Alpha Receptor Antagonism (RAR) (AID 2283358)
Procedure, shortened: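 Cell-free TR-FRET binding assay on extracted receptor protein, run in antagonist mode; signal read 2 hours after chemical dosing. Loss of signal was fitted relative to DMSO baseline. Screened at 25 uM in duplicate, actives followed up in concentration series.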

[6] = target: rat Gamma-Aminobutyric Acid Type A Receptor BDZ, alpha 6 site (GABARa6), Gabra6 (gene 29708) (UniProt P30191); assay: NVS_LGIC_rGABARa6: NovaScreen (NVS) Ligand-Gated Ion Channel Assay for rat Gamma-Aminobutyric Acid Type A Receptor BDZ, alpha 6 site (GABARa6) (AID 2283339)
Procedure, shortened: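 Rat cerebellar membranes; radioligand binding, filtration and scintillation counting, read 1 h after dosing. Single-concentration duplicate screen at 25 uM, then concentration-response up to 50 uM for actives; loss of signal fitted versus DMSO baseline.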

[7] = target: bovine Gamma-Aminobutyric Acid Type A Receptor Agonist (GABAR Agonist), GABRA1 (gene 780973) (UniProt P08219); assay: NVS_LGIC_bGABAR_Agonist: NovaScreen (NVS) Ligand-Gated Ion Channel Assay for bovine Gamma-Aminobutyric Acid Type A Receptor Agonist (GABAR Agonist) (AID 2283338)
Procedure, shortened: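 Radioligand binding to bovine cerebellar membranes in agonist format, read by filter-based scintillation counting after 1 h. Primary screen in duplicate at 25 uM, with actives followed in concentration series. Gain of signal versus DMSO.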

NCBI gene 100848466 = assay: NVS_NR_bPR: NovaScreen (NVS) Nuclear Receptor Binding Assay for bovine Progextron Receptor (PR) (AID 2283343);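 as to AC50: actives lower bound radioligand signal below DMSO meaning displacement of the label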
Procedure, shortened: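 Bovine uterine membrane preparation, cell-free; radioligand competitive displacement measured by scintillation counting 18 hours after dosing. Loss of signal versus DMSO baseline indicates binding; primary HTS single concentration 25 uM in duplicate, actives followed in concentration series.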

[8] = target: chimpanzee Androgen Receptor (AR), AR (gene 747460) (UniProt O97775); assay: NVS_NR_cAR: NovaScreen (NVS) Nuclear Receptor Binding Assay for chimpanzee Androgen Receptor (AR) (AID 2283346);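 also: radioligand displacement from AR measured by scintillation counting in a cell-free assay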
Procedure, shortened: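 Cell-free radioligand displacement using receptor protein extracted from Sf9/Sf21 cells; bound radioligand measured by scintillation counting 72 hours after chemical dosing. Loss of signal versus DMSO baseline indicates binding; primary screen single-concentration in duplicate at 25 uM, actives followed in concentration series.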

[9] = target: human Peroxisome Proliferator-activated Receptor alpha (PPARa), PPARA (gene 5465) (UniProt Q07869); assay: NVS_NR_hPPARa: NovaScreen (NVS) Nuclear Receptor Binding Assay for human Peroxisome Proliferator-activated Receptor alpha (PPARa) (AID 2283359);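 also: activity means loss of TR-FRET signal versus DMSO baseline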
Procedure, shortened: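 Cell-free binding assay with extracted human protein, read by TR-FRET 1 h after chemical dosing. Loss of signal relative to DMSO baseline indicates binding. Primary screen used duplicate single concentration (25 uM); actives followed up in concentration series.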

[10] = target: Bile acid receptor (Homo sapiens) (UniProt Q96RI1); assay: NVS_NR_hFXR_Antagonist: NovaScreen (NVS) Nuclear Receptor Binding Assay for human Farnesoid X Receptor Antagonism (FXR) (AID 2283350)
Procedure, shortened: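 Cell-free TR-FRET ligand-binding read-out on human FXR (NR1H4) in antagonist mode, measured 1 h after dosing. Primary screen in duplicate at 25 uM, actives retested in concentration series; signal loss scored versus DMSO.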

[11] = target: rat Mineralocorticoid Receptor (MR), Nr3c2 (gene 25672) (UniProt P22199); assay: NVS_NR_rMR: NovaScreen (NVS) Nuclear Receptor Binding Assay for rat Mineralocorticoid Receptor (MR) (AID 2283355)
Procedure, shortened: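 Cell-free radioligand binding to MR in adrenalectomized rat brain supernatant, scintillation counted 24 h after dosing. Loss of signal versus DMSO baseline marks displacement. Primary screen in duplicate at 25 uM; actives retested as concentration series.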

[12] = target: Estrogen receptor (Homo sapiens) (UniProt P03372); assay: NVS_NR_hER: NovaScreen (NVS) Nuclear Receptor Binding Assay for human Estrogen Receptor (ER) (AID 2283348)
Procedure, shortened: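 Cell-free radioligand binding with protein extracted from MCF7 cells; scintillation counting 18 hours after dosing. Loss of signal versus DMSO baseline read as displacement; primary single-concentration screen at 25 uM in duplicate, actives retested in concentration series.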

[13] = target: Androgen Receptor/SRC-1 Co-activator, AR (gene 367) (UniProt P10275); assay: OT_AR_ARSRC1_0960: Odyssey Thera (OT) 16-hour HEK293T Protein-Complementation Assay for Androgen Receptor/SRC-1 Co-activator (AID 2283353);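 also: actives raise the signal above DMSO so potency reflects increased AR and SRC-1 complex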
Procedure, shortened: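 Interaction of AR with SRC-1 was followed by YFP fragment complementation in HEK293T cells after 16 h of dosing. Gain of nuclear-over-cytoplasmic 488 nm fluorescence against DMSO controls defined activity.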

[14] = target: Androgen Receptor/SRC-1 Co-activator, AR (gene 367) (UniProt P10275); assay: OT_AR_ARSRC1_0480: Odyssey Thera (OT) 8-hour HEK293T Protein-Complementation Assay for Androgen Receptor/SRC-1 Co-activator (AID 2283354);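 also: hits raise the complementation signal above DMSO so AC50 marks enhancers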
Procedure, shortened: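 HEK293T cells stably expressing AR and SRC-1 fused to split Venus YFP fragments via (Gly4Ser)2 linkers were read 8 h after compound dosing. Complementation was imaged at 488 and 635nm, and nuclear/cytoplasmic fluorescence ratio (488nm) was taken over ≥400 cells; gain-of-signal versus DMSO.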

Measured: AC50

Retinoic acid receptor alpha (Homo sapiens), sequence (P10276 whole entry, looked up): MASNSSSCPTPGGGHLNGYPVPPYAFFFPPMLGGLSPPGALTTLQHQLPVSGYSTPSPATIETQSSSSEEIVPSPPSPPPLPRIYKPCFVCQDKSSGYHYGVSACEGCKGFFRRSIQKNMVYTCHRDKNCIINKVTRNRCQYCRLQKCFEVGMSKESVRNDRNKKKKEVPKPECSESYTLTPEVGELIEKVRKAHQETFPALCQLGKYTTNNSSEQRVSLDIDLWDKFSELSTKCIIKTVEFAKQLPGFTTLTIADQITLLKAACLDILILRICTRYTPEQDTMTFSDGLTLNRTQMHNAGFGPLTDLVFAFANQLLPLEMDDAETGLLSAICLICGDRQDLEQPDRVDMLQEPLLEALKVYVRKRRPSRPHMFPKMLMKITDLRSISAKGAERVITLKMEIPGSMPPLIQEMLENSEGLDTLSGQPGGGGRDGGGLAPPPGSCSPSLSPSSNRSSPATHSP
bovine Estrogen Receptor (ER), ESR1 (gene 407238), sequence (P49884 whole entry, looked up): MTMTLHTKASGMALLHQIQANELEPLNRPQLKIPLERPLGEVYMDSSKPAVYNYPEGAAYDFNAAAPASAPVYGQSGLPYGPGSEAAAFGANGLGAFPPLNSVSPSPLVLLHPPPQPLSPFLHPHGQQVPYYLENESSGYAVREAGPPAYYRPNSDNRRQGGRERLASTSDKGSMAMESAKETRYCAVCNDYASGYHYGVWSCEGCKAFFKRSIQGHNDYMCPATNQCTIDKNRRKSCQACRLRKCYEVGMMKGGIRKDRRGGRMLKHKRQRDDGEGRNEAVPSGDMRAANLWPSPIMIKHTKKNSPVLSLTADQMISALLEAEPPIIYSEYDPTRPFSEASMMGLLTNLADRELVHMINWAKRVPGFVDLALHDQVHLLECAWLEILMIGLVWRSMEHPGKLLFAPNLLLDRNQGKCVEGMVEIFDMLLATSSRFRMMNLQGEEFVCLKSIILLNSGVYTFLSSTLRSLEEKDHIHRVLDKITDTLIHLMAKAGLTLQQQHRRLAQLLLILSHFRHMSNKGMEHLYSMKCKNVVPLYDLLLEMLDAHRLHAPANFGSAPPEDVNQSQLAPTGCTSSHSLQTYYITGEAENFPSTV
Estrogen receptor (Homo sapiens), sequence (P03372 whole entry, looked up, the tested form may be a part): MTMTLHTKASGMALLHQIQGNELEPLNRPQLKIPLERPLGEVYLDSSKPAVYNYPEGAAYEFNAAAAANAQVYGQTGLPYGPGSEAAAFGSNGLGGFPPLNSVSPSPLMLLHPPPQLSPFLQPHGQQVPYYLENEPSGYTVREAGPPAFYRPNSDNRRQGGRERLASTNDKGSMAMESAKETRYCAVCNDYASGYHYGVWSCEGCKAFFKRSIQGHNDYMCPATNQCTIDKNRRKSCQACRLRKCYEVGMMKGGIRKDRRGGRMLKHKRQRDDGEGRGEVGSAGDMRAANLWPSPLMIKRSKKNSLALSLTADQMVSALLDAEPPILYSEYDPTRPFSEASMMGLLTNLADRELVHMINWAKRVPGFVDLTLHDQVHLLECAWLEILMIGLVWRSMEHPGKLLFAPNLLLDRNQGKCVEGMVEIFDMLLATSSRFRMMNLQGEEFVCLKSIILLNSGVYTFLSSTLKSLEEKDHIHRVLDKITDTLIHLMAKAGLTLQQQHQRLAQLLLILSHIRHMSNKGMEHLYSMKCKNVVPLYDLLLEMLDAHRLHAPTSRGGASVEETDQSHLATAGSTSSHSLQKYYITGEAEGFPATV
human Constitutive Androstane Receptor (CAR), NR1I3 (gene 9970), sequence (Q14994 whole entry, looked up): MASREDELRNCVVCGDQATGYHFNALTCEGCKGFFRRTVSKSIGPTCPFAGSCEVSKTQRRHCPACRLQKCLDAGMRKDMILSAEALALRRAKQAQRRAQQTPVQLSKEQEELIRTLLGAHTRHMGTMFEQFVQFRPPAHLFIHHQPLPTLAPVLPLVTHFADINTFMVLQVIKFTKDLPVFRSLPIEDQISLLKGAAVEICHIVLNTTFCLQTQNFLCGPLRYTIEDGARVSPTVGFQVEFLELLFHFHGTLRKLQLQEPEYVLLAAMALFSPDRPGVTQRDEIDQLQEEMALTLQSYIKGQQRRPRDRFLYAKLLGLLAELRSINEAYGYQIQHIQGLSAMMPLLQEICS
chimpanzee Androgen Receptor (AR), AR (gene 747460), sequence (O97775 whole entry, looked up): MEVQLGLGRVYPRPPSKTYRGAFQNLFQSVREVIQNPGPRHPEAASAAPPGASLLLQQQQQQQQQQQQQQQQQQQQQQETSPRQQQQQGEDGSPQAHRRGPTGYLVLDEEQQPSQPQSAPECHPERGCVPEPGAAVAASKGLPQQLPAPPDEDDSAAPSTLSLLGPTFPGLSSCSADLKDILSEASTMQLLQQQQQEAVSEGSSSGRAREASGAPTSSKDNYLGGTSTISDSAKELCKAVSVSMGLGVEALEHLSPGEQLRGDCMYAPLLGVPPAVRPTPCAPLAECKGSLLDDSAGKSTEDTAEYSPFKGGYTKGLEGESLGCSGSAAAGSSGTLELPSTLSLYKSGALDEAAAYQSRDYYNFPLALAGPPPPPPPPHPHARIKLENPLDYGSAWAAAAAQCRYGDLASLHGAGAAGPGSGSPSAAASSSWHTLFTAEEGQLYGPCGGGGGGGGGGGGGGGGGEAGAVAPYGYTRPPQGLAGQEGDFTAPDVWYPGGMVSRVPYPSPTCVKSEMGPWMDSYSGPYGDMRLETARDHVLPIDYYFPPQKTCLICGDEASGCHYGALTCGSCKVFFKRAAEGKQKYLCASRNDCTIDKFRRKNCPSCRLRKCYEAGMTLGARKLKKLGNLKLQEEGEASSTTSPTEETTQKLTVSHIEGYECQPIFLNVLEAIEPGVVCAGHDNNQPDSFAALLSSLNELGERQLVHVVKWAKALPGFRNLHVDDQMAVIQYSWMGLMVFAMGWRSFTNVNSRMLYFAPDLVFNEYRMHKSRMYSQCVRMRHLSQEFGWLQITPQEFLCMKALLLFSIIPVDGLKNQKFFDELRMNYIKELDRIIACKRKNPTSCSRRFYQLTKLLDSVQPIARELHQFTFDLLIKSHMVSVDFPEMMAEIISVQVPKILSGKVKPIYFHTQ
human Peroxisome Proliferator-activated Receptor alpha (PPARa), PPARA (gene 5465), sequence (Q07869 whole entry, looked up): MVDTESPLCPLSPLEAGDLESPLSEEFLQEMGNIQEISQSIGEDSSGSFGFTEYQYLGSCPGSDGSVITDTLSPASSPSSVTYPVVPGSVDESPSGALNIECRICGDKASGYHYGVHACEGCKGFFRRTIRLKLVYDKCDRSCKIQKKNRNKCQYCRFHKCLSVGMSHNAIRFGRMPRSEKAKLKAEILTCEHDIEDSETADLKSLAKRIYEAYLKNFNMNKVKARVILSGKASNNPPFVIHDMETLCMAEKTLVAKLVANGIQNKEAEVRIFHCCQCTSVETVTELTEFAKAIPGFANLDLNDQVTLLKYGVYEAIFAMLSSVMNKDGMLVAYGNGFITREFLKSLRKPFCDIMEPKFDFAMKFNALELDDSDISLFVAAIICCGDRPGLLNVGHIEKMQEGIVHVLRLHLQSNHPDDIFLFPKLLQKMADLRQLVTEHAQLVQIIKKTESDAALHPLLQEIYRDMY
bovine Gamma-Aminobutyric Acid Type A Receptor Agonist (GABAR Agonist), GABRA1 (gene 780973), sequence (P08219 whole entry, looked up): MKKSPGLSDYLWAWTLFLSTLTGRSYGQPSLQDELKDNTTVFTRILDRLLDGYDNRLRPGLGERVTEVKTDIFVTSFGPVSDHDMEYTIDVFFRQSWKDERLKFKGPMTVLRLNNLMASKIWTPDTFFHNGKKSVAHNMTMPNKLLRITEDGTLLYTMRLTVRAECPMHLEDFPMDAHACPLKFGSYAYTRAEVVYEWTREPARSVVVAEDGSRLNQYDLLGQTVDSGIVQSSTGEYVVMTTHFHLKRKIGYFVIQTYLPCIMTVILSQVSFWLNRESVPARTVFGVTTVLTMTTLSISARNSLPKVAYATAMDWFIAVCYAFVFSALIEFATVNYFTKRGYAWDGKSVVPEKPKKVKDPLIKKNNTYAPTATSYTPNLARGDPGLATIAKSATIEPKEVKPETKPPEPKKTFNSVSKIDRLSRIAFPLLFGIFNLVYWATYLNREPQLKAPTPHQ
Bile acid receptor (Homo sapiens), sequence (Q96RI1 whole entry, looked up): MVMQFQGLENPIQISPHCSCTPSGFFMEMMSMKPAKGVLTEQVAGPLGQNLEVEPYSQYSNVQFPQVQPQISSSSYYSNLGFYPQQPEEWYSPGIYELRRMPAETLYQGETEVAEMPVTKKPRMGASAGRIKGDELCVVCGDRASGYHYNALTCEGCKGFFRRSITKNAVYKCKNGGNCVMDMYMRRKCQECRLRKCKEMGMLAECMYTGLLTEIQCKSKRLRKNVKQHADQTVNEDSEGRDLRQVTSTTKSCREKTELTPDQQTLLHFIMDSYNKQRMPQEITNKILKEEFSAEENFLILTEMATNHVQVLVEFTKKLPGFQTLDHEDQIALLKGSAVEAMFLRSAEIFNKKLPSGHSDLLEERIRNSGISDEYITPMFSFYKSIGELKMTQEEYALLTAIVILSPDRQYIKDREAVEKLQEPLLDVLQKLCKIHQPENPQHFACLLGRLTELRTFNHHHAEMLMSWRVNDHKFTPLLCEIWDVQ
rat Gamma-Aminobutyric Acid Type A Receptor BDZ, alpha 6 site (GABARa6), Gabra6 (gene 29708), sequence (P30191 whole entry, looked up): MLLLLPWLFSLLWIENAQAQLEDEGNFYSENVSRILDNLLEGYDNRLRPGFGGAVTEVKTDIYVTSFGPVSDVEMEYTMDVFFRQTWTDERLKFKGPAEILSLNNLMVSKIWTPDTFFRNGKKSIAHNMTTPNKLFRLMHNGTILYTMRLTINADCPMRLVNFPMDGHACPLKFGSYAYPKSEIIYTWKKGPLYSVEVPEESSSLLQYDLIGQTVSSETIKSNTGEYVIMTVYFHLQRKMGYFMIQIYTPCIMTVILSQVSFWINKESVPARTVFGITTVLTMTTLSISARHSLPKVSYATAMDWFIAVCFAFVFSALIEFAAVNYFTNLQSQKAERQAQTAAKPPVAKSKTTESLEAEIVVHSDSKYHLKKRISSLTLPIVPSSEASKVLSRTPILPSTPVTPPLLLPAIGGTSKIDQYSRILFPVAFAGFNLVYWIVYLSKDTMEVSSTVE

O=C1c2ccccc2C(=O)N1SC(Cl)(Cl)Cl
inactive: [1] | [2] | [3] | [4] | [5]

CC(C)OC(=O)Nc1cccc(Cl)c1
inactive: [6] | [3] | [4]

O=S(=O)(O)C(F)(F)C(F)(F)C(F)(F)C(F)(F)C(F)(F)C(F)(F)C(F)(F)C(F)(F)F
inactive: [7] | [9]
active: NCBI gene 100848466 25 µM [middle of 5 runs] | [8] 5.81 µM | [9] 11.2 µM

CNC(=O)Oc1ccccc1OC(C)C
inactive: [1] | [2] | [3] | [4]

N#Cc1c(Cl)c(Cl)c(Cl)c(C#N)c1Cl
inactive: NCBI gene 100848466 | [1] | [2] | [8] | [3] | [10] | [4]

CNC(=O)CSP(=S)(OC)OC
inactive: NCBI gene 100848466 | [3] | [4] | [11]

O=C(Nc1ccccc1)Nc1cnns1
active: [6] 3.68 µM
inactive: [3] | [4]

O=C(O)C(F)(F)C(F)(F)C(F)(F)C(F)(F)C(F)(F)C(F)(F)C(F)(F)F
inactive: NCBI gene 100848466 | [9]

COP(=S)(OC)Oc1ccc(SC)c(C)c1
inactive: [2] | [12] | [3] | [4]
active: NCBI gene 100848466 16.3 µM

CCCN(CCOc1c(Cl)cc(Cl)cc1Cl)C(=O)n1ccnc1
active: NCBI gene 100848466 5.4 µM | [1] 32 µM | [8] 19.7 µM
inactive: [10] | [5]

COc1nn(CSP(=S)(OC)OC)c(=O)s1
active: [1] 18.3 µM
inactive: NCBI gene 100848466 | [3] | [4]

O=[N+]([O-])c1c(Cl)c(Cl)c(Cl)c(Cl)c1Cl
inactive: NCBI gene 100848466 | [1] | [2] | [3] | [4] | [13] | [14] | [5]

[2H]C1([2H])[n+]2ccccc2-c2cccc[n+]2C1([2H])[2H]
inactive: [7]

CC(C)(C)C(O)C(Oc1ccc(Cl)cc1)n1cncn1 (stereo unspecified)
active: NCBI gene 100848466 39.8 µM | [8] 19.6 µM and 25 µM and 20.5 µM
inactive: [1] | [5] | [9]
